PubChem BioAssay AID493220 (National Center for Advancing Translational Sciences (NCATS), 2011)
Records with an inconclusive call do not appear. The source made the active and inactive calls. Calls follow the shape of the full dose curve.

These compounds were tested against Polyunsaturated fatty acid lipoxygenase ALOX15 (Homo sapiens) (UniProt P16050) (assay: Inhibitors of 12-hLO (12-human lipoxygenase): 15hLO-1 Cuvette-Based Inhibition Counterscreen Assay for 12hLO Followup Compounds). Conditions: purified 15hLO-1, UV 234 nm product formation.
Chain of Polyunsaturated fatty acid lipoxygenase ALOX15 (Homo sapiens) (P16050 whole entry, looked up): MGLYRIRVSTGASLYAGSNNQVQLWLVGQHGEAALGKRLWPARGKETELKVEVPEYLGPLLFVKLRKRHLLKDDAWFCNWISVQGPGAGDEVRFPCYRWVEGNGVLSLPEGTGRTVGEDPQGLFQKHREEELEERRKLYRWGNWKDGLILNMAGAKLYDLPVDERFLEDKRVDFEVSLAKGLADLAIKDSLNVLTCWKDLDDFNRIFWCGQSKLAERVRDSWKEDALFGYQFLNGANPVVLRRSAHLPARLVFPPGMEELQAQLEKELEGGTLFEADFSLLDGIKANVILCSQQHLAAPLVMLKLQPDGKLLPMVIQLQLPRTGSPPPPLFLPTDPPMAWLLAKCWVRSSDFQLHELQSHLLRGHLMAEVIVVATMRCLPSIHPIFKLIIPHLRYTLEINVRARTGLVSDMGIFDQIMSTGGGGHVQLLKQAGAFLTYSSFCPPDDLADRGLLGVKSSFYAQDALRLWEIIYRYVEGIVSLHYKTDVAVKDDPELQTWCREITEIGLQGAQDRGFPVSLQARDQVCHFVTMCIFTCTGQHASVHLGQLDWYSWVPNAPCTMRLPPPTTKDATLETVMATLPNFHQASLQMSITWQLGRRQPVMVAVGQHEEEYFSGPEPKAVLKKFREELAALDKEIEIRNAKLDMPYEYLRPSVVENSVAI
In short: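 In a cuvette, reactions were started by adding 50-200 nM human 15hLO-1 to 10 uM arachidonic acid (pH 8.0 HEPES, 0.01% Triton X-100). Absorbance at 234 nm was followed to completion. Enzymatic rates at typically five inhibitor concentrations gave IC50.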

Row | Compound | outcome | Potency
1 | Cc1ccc(C(=O)Nc2nnc(-c3ccco3)o2)cc1 | inactive | –
2 | COc1ccc2nc(NC(=O)c3cccc(OCc4c(C)noc4C)c3)sc2c1 | – | 33.6 µM (active)
3 | COc1cc(CNc2ccc(O)cc2)cc(Br)c1OCc1ccccc1F | inactive | –
4 | Cc1cccnc1NCc1ccc(O)c2ncccc12 | – | 23.9 µM (active)
5 | CCOc1ccc(-c2[nH]ncc2Oc2cccc(OC)c2)c(O)c1 | – | 2.96 µM (active)
6 | Cc1ccc(S(=O)(=O)Nc2ccc(NC(=O)Nc3cccc(C(F)(F)F)c3)cc2)cc1 | – | 31.5 µM (active)
7 | CCc1cc(-c2n[nH]c(C)c2Oc2ccc(C(C)C)cc2)c(O)cc1O | – | 3.87 µM (active)
8 | Cc1ccc(C(=O)Nc2nnc(-c3ccco3)o2)cc1C | inactive | –
9 | Cc1[nH]nc(-c2ccc(O)cc2O)c1-c1ccc(Cl)cc1 | – | 9.99 µM (active)
10 | CCOC(=O)CNC(c1ccccc1)c1cc(Br)ccc1NC(=O)CCN1CCOCC1 (stereo not given) | inactive | –
11 | CCc1cc(-c2[nH]ncc2-c2ccc3c(c2)OCO3)c(O)cc1O | – | 4.01 µM (active)
12 | COc1ccc(-c2n[nH]c(C(F)(F)F)c2-c2cc3ccccc3o2)c(O)c1 | – | 6.5 µM (active)
13 | Cc1ccc(C(=O)/C=C/c2c[nH]c3ccccc23)cc1 | – | 20.6 µM (active)
14 | CN(C)c1nccc(N(Cc2ccccc2)Cc2ccccc2)c1C#N | – | 17.7 µM (active)
15 | O=C(/C=C/c1ccc(O)c(O)c1)c1ccc(S(=O)(=O)N2CCCCCC2)cc1 | – | 1.31 µM (active)
